ABHD5-PLIN5 inh – ABHD5-PLIN5 protein interaction inhibition; Q00G26+Q8WTS1; Split G. princeps luciferase complementation, luminescence, 4 h; inhibition, % at 4 µM; 0.78% of 360,000 active; AID 602281;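 active means inhibition above the mean inhibition across every tested compound plus 3 SD, cut at about 22% in these data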
Target sequence (Q00G26 whole entry, looked up): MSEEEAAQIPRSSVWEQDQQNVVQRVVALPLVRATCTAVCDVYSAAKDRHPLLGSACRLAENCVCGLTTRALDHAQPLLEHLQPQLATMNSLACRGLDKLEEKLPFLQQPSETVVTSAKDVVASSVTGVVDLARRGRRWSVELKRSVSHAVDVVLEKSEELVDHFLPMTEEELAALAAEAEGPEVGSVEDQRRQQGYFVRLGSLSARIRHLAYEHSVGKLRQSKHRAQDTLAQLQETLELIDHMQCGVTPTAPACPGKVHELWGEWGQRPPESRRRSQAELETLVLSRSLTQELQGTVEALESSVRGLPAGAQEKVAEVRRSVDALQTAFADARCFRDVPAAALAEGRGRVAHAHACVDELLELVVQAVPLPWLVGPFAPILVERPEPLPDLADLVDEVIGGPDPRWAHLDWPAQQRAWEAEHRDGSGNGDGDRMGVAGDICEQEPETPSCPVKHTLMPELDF
Target sequence (Q8WTS1 whole entry, looked up): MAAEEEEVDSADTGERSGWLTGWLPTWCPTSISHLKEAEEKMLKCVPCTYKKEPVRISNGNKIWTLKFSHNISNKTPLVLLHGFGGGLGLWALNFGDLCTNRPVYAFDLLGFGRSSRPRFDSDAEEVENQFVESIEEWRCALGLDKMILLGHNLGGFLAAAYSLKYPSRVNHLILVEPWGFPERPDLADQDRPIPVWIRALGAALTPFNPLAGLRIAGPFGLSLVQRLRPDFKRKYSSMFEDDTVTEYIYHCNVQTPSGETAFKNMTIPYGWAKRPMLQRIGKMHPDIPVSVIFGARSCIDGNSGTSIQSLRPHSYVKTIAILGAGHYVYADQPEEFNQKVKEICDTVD
CF NFkB block – cystic fibrosis NF-kB activation inhibition; KKLEB NF-kB-GFP reporter, PAF-induced, GFP fluorescence overnight; inhibition, % at 5 µM; 0.86% of 360,000 active;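 active means at least 50% inhibition at 5 µM, scaled per plate between neutral and stimulator controls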;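 further: PAF is a Pseudomonas aeruginosa culture filtrate used as stimulus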
MITF TRPM1 inh – inhibitors of MITF-driven TRPM1 promoter in melanoma cells; SK-MEL-5 TRPM1 promoter luciferase, 24 h; 0.83% of 330,000 active; inhibition, % at 12.5 µM;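 active means mean inhibition across replicates of 60% or more, whatever share of single replicates reaches that level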
KKLEB tox – CF airway cell cytotoxicity counter-screen; KKLEB CF airway cells viability, ATPlite luminescence, overnight; active compounds read low; cells stimulated with P. aeruginosa culture filtrate; activity change (cytotoxicity), % at 5 µM; 0.36% of 360,000 active;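 active means corrected activity change at or below -50% at 5 µM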
HIF-2a inh – inhibitors of HIF-2a. 786-0 RCC cells HIF-2a reporter, luciferase luminescence, overnight. inhibition, % at 18.8 µM. 0.72% of 360,000 active;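 active means inhibition of the luminescence signal of 40% or more relative to plate controls, in a single-dose primary screen at 18.75 µM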
Peg3 promoter – Peg3 promoter activity inhibition. AID 588405. HeLa PEG-Prom luciferase reporter, luminescence, overnight. 1.7% of 360,000 active. inhibition, % at 20 µM;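 active means inhibition of at least 50% at 20 µM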
Of the large screens only hits and unclear results are named; the others gave an inactive call. The list is not random: actives were taken first. Their share in the collection is about 3.1%.

CC(C)(C)OC(=O)NCCCCCc1cn([C@@H](CO)C(=O)NCCCCCCCCCCC(=O)N2CCN(C(=O)OC(C)(C)C)CC2)nn1	Peg3 promoter 93
COc1ccc([N+](=O)[O-])cc1Nc1c2ccccc2nc2ccccc12	Peg3 promoter 58
Cc1ccc(-c2nc(N/N=C/c3ccncc3)c3ccccc3n2)cc1	KKLEB tox -95
O=C(CC(Nc1cccc(Cl)c1Cl)C(=O)OCC(=O)c1cccs1)c1ccccc1 (centres undefined)	none
Cc1nc2ccccc2n1/N=C/c1ccc([N+](=O)[O-])s1	MITF TRPM1 inh 82
COc1ccccc1NS(=O)(=O)c1ccc(N/N=C/c2c(C)nn(-c3ccccc3)c2N2CCCC2)c([N+](=O)[O-])c1	none
COc1ccc2cc(-c3ccccc3)ncc2c1	none
COc1ccc(NC(=O)Cn2c(=O)n(CC3CCCO3)c(=O)c3cc(OC)c(OC)cc32)cc1OC (centres undefined)	none
COc1cc(C(=O)Nc2ccc(-c3nc4cc(C)ccc4o3)c(O)c2)cc(OC)c1OC	Peg3 promoter 70
CCc1nn(C(C)C(=O)N2CCN(c3ccc(OC)cc3)CC2)c(=O)c2cc3occc3n12 (centres undefined)	none
CCOc1ccc(NC(=O)CSc2ncc(-c3ccc(F)cc3)n2Cc2ccco2)cc1	none
O=C(c1ccccc1)N1CCN(c2ccc(N3CCOCC3)nn2)CC1	none
COc1ccc(Nc2nc(-c3ccccc3)nc3ccccc23)cc1	none
CC(COc1ccccc1)OC(=O)Nc1ccccc1 (centres undefined)	none
Cc1cc(C(=O)CCl)c(C)n1-c1ccon1	CF NFkB block 58, Peg3 promoter 53
Cc1cccc(/C=C2/Sc3ccc(C(=O)NCCCN4CCOCC4)cc3NC2=O)c1	Peg3 promoter 65
COc1ccc(C(=O)Nc2ccc(Oc3nc(C)nc4sc(-c5ccccc5)cc34)cc2)cc1OC	KKLEB tox -53
Cc1ccc(C(C)C)c(OCC(=O)NC(=S)Nc2ccccc2N2CCOCC2)c1	none
O=C(CNc1cc(S(=O)(=O)N2CCOCC2)ccc1N1CCCC1)N1CCc2ccccc21	none
CC(C)(C)C1CCC(=O)N(CCC#N)CC1 (centres undefined)	none
COc1ccc(C(=O)c2sc(NC(C)C)nc2N)cc1OC	CF NFkB block 58
CC(=C\c1ccccc1)/C=C1/SC(=S)N(CCCC(=O)O)C1=O	HIF-2a inh 91.2
c1ccc2c(c1)nc1n2CCC1	none
COc1ccc(S(=O)(=O)N2CCCCC2c2cc(C(=O)Nc3ccccc3)no2)cc1 (centres undefined)	none (no result: MITF TRPM1 inh)
CCCCNC(=O)C1=C(N)C(C(=O)Nc2ccc(C)c(S(=O)(=O)N3CCCCC3)c2)SC1=Nc1ccc(C)cc1C (centres undefined)	ABHD5-PLIN5 inh 24
CCN(CC)c1ccc(/C=C2\SC(=O)N(C(C)C)C2=O)o1	ABHD5-PLIN5 inh 86, Peg3 promoter 89 (no result: MITF TRPM1 inh)
O=C(CSc1nc2ncc(Cl)cc2[nH]1)Nc1ccccc1-c1ccccc1	none
CN(C)c1ccc(C=c2c3ccccc3n3c2cc(-c2ccc(Cl)cc2)[n+]3C)cc1	MITF TRPM1 inh 97, Peg3 promoter 61
O=C(CCCN1C(=O)/C(=C/c2ccccc2Cl)SC1=S)NNC(=O)c1cccnc1	HIF-2a inh 84
Cc1cccc(CNc2ncnc3ccc(-c4ccc5c(c4)OCCO5)cc23)c1	none
N=C(N)SCc1cn(-c2ccccc2)nc1-c1ccc(Br)cc1	Peg3 promoter 108
COc1ccc2cc(C(=O)Nc3ccc(S(N)(=O)=O)cc3)sc(=O)c2c1OC	Peg3 promoter 79
Cc1ccc(NC(=O)CN(C)C(=O)CSc2nc(C)cs2)cc1	none
CC1(C)CC(C(CCN(Cc2ccccc2)C(=O)c2ccco2)c2ccc(F)cc2)CCO1 (centres undefined)	Peg3 promoter 51
O=C(/C=C/c1cccnc1)c1ccc(NC(=O)c2cccc(Br)c2)cc1	ABHD5-PLIN5 inh 50.0
Cc1ccc(CNC(=O)C2CCN(S(=O)(=O)N3CCCC3)CC2)cc1	none
CC(=O)OCCNc1cc(N2CCN(C)CC2)c2noc3c2c1C(=O)c1ccccc1-3	none (no result: MITF TRPM1 inh)
COc1ccc2c(c1OC)C(=O)N1c3ccccc3C(=O)N(c3ccc(F)cc3)C21 (centres undefined)	none
CCOc1ccc(C(=O)C(CCC(CN(C)C)C(=O)c2ccc(OCC)cc2)CN(C)C)cc1 (centres undefined)	ABHD5-PLIN5 inh 49, CF NFkB block 96, MITF TRPM1 inh 103, KKLEB tox -100, HIF-2a inh 93, Peg3 promoter 106
O=C(O)CSc1cc(NS(=O)(=O)c2cccc([N+](=O)[O-])c2)c2ccccc2c1O	CF NFkB block 72.2, MITF TRPM1 inh 75.8
Cc1cnc(NC(=O)c2cc3c(s2)CCCC3)s1	KKLEB tox -51.0
CC1CCCC(C)N1CCCNC(=O)c1ccc2c(c1)NC(=O)c1ccccc1S2 (centres undefined)	none
CCc1cc2c3c(c1)C1(C(=O)N3C(C)(C)CC2C)C(C#N)=C(N)N2C(=C1C#N)Nc1ccccc12 (centres undefined)	none
CN(C)CCCN(C(=O)c1cc(-c2cccs2)nc2ccccc12)c1nc2c(F)cccc2s1	Peg3 promoter 71
O=C(N[C@@H](Cc1ccccc1)C(=O)N1CCN(S(=O)(=O)c2cccc(F)c2)CC1)c1ccco1	none
CCCCC(=O)Nc1ccc(C)c(S(=O)(=O)N2CCCCCC2)c1	none
COC(=O)[C@H](C(C)C)N(Cc1ccccc1)S(=O)(=O)CCN1CCN(c2ccccc2)CC1	none
CN(C)S(=O)(=O)c1cccc(-n2sc3ccccc3c2=O)c1	ABHD5-PLIN5 inh 47.3
COc1cc(NC(=O)CN2CCN(C(=O)C3CCCO3)CC2)c(OC)cc1Cl (centres undefined)	none
Brc1ccccc1-c1nnc2sc(Cc3ccccc3)nn12	none
O=S(=O)(c1ccccc1)N1CCN(S(=O)(=O)c2ccccc2)c2ccccc21	none
CCCNC(=O)c1c(O)c2c([nH]c1=O)CCCC2	none
CC(O)c1cc2c(s1)c1cnn(Cc3ccccc3F)c(=O)c1n2C (centres undefined)	none
COc1ccc(N2CCCn3c2nc2c3c(=O)n(CCc3ccccc3)c(=O)n2C)cc1	Peg3 promoter 51.9
CCC(=O)N1CCN(c2ccc(Cl)cc2NC(=O)c2cccc([N+](=O)[O-])c2)CC1	none
Cc1c(C(=O)Nc2ccccc2N2CCN(C)CC2)oc2ccc(F)cc12	ABHD5-PLIN5 inh 22
COc1ccc(C2c3ccc4ccccc4c3Oc3ncn(CCN(C)C)c(=N)c32)cc1 (centres undefined)	MITF TRPM1 inh 95.0, Peg3 promoter 92.3
O=c1ccsc2ccccc12	none (no result: MITF TRPM1 inh)
CCc1ccc(CNC(=O)C2CCN(S(=O)(=O)N3CCC(C)CC3)CC2)cc1	none
COc1ccc(-c2nn(-c3ccccc3)cc2CN(C)CCn2ccnc2C)c(F)c1	none
CS(=O)(=O)c1ccc(C(=O)OCC(=O)NC(=O)C2CCCCC2)cc1[N+](=O)[O-]	CF NFkB block 74, MITF TRPM1 inh 67, Peg3 promoter 98
COc1ccc(/C=C2/Sc3ccc(C(=O)NCCCN4CCOCC4)cc3NC2=O)cc1OC	Peg3 promoter 88
Cc1onc(-c2ccccc2)c1C(=O)Nc1sc2c(c1C(N)=O)CCC2	none
O=C(O)c1ccc(-c2ccc(-c3ccccc3)cc2)s1	MITF TRPM1 inh 81, HIF-2a inh 70, Peg3 promoter 85

Compound activity: PubChem BioAssay, several laboratories
